Sampled rows, rich in hits. Any-hit rate of the full collection: about 10%.
HP1b binding inh – HP1-beta chromodomain-methylated histone interaction inhibition. AID 540317. Potency, µM (top dose mostly 114 µM), for the others: top-dose activity change, negative = inhibition, usual class: inhibitors. AlphaScreen HP1-beta / biotin-H3K9me3 peptide binding. 390,000 tested, 0.56% active; note: potency is the fitted concentration of half-maximal effect; nearly all actives have a fitted effect of over 70% in size
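HP1-beta protein (50 nM final) preincubated 30 min at room temperature with biotinylated H3(1-18)K9me3 peptide (50 nM) in PBS pH 7.4, 0.01% Tween-20, then compound added for 30 min. AlphaScreen streptavidin donor/nickel chelate acceptor beads (10 ug/mL final), 30 min dark, luminescence read.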
JMJD2A Tudor – inhibitors of human JMJD2A Tudor domain. AlphaScreen JMJD2A-Tudor / H3K4me3 peptide binding. O75164. AID 504339. Potency, µM (series often up to 114 µM), without a hit: at the top dose activity change, negative = inhibition, hits mostly inhibitors. 390,000 tested, 4.4% active; note: potency is the fitted concentration of half-maximal effect; % is set by controls: 0 for no effect and ±100 for the full control effect; nearly all actives have a fitted effect of over 50% in size
Target sequence (O75164 whole entry, looked up, the tested form may be a part): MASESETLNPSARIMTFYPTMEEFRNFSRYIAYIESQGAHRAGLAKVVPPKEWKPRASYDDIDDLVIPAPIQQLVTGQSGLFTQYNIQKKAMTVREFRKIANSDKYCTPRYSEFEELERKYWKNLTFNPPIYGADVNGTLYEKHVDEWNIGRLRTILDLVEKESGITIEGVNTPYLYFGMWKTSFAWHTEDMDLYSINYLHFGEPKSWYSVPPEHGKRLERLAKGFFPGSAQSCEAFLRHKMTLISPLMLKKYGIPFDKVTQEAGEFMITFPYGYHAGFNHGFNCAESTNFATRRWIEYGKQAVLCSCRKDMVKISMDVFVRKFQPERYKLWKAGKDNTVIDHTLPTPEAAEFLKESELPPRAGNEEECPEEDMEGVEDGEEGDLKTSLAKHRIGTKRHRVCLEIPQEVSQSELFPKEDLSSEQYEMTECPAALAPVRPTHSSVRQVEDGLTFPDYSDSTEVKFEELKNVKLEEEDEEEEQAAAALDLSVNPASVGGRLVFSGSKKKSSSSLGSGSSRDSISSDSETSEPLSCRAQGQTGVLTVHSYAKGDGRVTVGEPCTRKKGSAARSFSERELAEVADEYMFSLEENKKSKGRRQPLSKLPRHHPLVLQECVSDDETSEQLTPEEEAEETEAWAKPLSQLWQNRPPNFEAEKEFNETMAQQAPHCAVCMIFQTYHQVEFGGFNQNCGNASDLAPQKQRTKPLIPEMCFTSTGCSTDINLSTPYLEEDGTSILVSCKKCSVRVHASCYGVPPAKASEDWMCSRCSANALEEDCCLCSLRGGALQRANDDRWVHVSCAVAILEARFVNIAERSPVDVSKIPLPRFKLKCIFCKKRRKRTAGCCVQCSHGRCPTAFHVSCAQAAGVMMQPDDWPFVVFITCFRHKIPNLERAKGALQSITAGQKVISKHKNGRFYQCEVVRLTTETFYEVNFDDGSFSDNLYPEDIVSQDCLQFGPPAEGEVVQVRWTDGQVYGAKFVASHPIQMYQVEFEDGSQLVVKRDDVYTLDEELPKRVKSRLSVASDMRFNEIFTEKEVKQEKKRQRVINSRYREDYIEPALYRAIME
G9a inh – G9a (human) methyltransferase inhibition. G9a H3K9 monomethylation, AlphaScreen, 2 h. Potency, µM (titrated, usually from 102 µM), inactives show at the top dose activity, negative = inhibition, hits mostly inhibitors. Q96KQ7. 350,000 tested, 8.8% active; note: potency is the fitted concentration of half-maximal effect; % is set by controls: 0 for no effect and ±100 for the full control effect; nearly all actives have a fitted effect of over 75% in size
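Methyltransferase reactions run at room temperature for 2 h (20 nM enzyme, 500 nM biotin-H3K9 peptide, 20 uM SAM) after a 15 min compound preincubation; product detected by AlphaScreen beads and anti-H3K9me1 antibody.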
Six1-Eya2 inh – inhibitors of human Six1/Eya2 interaction. Q15475+O00167. AlphaScreen GST-Six1/His-Eya2 binding, biochemical; active compounds read low. activity change, % (no concentration beside the values). 360,000 tested, 0.56% active; in the data active = activity change below about -65%; inconclusive = mostly about -30% to -63%; note: % is set by controls: 0 for no effect and ±100 for the full control effect
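AlphaScreen luminescence read after one hour at 37 °C in darkness. Pin-transferred compounds met GST-Six1 and His-Eya2 protein (5X stock 250 nM/500 nM) plus glutathione donor and Ni-chelate acceptor beads (5X, 50 ug/mL).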
CtBP-E1A blk – blocks the CtBP interaction with E1A | activity change, % (concentration not given with the values) | 340,000 tested, 0.49% active | AlphaScreen GST-E1A/His-CtBP binding, 1536-well; active compounds read low; in the data active = activity change below about -65%; inconclusive = mostly about -30% to -63%; note: % is set by controls: 0 for no effect and ±100 for the full control effect
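In 5 uL wells, 23 nL compound meets equimolar GST-E1A and His-CtBP (5X stock 125 nM each) for 2 h, 37 °C. Beads (5X, 50 ug/mL) then 1 h, 37 °C, dark.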
BAZ2B block – BAZ2B (human) inhibition. AlphaScreen BAZ2B-H3K14Ac peptide displacement. Potency, µM (highest dose often 114 µM), for the others: top-dose activity change, negative = inhibition, usual class: inhibitors. 360,000 tested, 4.4% active. AID 504333; note: potency is the fitted concentration of half-maximal effect; % is set by controls: 0 for no effect and ±100 for the full control effect; nearly all actives have a fitted effect of over 60% in size
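Compounds, titrated to a top concentration of 110 uM, were incubated 30 min at room temperature with preformed BAZ2B/acetyl-K14 H3 peptide complex (50 nM each). Proximity signal was measured by AlphaScreen after 20 min with beads.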
An asterisk follows results filed as active; ? = inconclusive; / = not tested or not shown; ! = repeats disagree; [ ] = remark or other dose. Unless noted, calls come from the whole dose curve; as a rule, active = well fitted inhibition curve with a large enough effect; inconclusive = small, poorly fitted or top-dose-only effect; inactive = no such curve, though single readings can be large or run the other way.

SMILES	HP1b binding inh	JMJD2A Tudor	G9a inh	Six1-Eya2 inh	CtBP-E1A blk	BAZ2B block
N#Cc1nc(Nc2ccccc2)nc(NC2CCCCC2)n1	/	-1%	/	/	/	/
CCc1cc(-c2n[nH]c(=S)n2CC)cs1	-14%	8.9µM*	?	0	-20	-12%
Cc1ccccc1Nc1nc(N)nc(COC(=O)/C=C/c2ccco2)n1	10%	-26%	50µM*	-7	/	?
CN(C)S(=O)(=O)c1cccc(NC(=O)CNCC2CCCCC2)c1	-28%	22µM*	14µM*	-1	/	?
O=C1/C(=C/c2cccs2)SC(=S)N1c1cccc(O)c1	-31%	16µM*	?	-19	-29	?
CCCN(CC1CCCO1)C(=O)CCc1nnc(-c2cc(C)on2)o1 (stereo not drawn)	47%	-2%	7%	0	2	3%
COc1ccc(Cl)cc1NC(=O)CSc1cn(CC(=O)N2CCCCC2)c2ccccc12	8%	-24%	?	/	/	-14%
CC(C)C(=O)Nc1nc(-c2ccc3c(c2)CCN3C(=O)C2CC2)cs1	6%	0%	?	-1	-6	-16%
COc1cc(NC(=O)CN2C(=O)COc3ccc(S(=O)(=O)NC4CCCC4)cc32)cc(OC)c1	42%	-2%	28%[59 µM]	/	/	17%
Cc1ccc(S(=O)(=O)NCC(=O)N(CC(=O)NCc2ccco2)C2CCCC2)cc1	7%	-6%	-10%[59 µM]	-7	-10	1%
CC(=O)N1c2ccccc2N=C(c2ccc3c(c2)OCO3)C1C(=O)NCc1ccccc1 (stereo not drawn)	/	/	/	-6	5	/
CCOc1cc(CO)cc(Br)c1OCC(=O)O	27%	-26%	/	-9	-1	/
Cc1ccc(/C(O)=C2\C(=O)C(=O)N(CC(C)O)C2c2ccccn2)cc1 (stereo not drawn)	10%	35µM*	/	3	-2	19%
CCOC(=O)N/N=C/c1cc(C)n(-c2cccc3ccccc23)c1C	?	-42%	4.5µM*	-9	-9	?
COC(=O)Cc1c(C)c2ccc3c(c2oc1=O)CN(Cc1ccc(Cl)cc1)CO3	35%	-24%	-24%[59 µM]	/	/	-24%
Cc1ccsc1-c1nc(-c2ccccc2)c(-c2ccccc2)[nH]1	20%	7%	43%[12.7 µM]	4	-1	-2%
COc1cc(/C=N\NC(=O)c2ccccc2F)ccc1Oc1ccc([N+](=O)[O-])cn1	0%	-24%	22%[12.7 µM]	-2	-1	-24%
COc1ccc(Nc2nccc(-c3ccc(C#N)cc3)n2)cc1	16%	-12%	-32%	-10	0	2%
O=[N+]([O-])c1cc(CN2CCN(c3ccccc3)CC2)c(O)c2ncccc12	18%	10µM*	?	-91*	-95*	3.2µM*
Cc1cc(NC(=O)CSc2ccc3nnc(-c4cccs4)n3n2)no1	49%	-12%	?	?	-68*	11%
NS(=O)(=O)c1ccc(CCNC(=O)CCS(=O)(=O)c2ccc(Br)cc2)cc1	18µM*	32µM*	28µM*	-11	/	32µM*
CCC(=O)N(Cc1cc(=O)[nH]c2ccccc12)c1ccc(C)cc1C	27%	-6%	71µM*	-1	2	-29%
O=C(COC(=O)c1ccc(O)cc1)Nc1ncc(Cl)cc1Cl	27%	-8%	?	-8	1	79µM*
CN1CCCC(OC(=O)c2cccc(Cl)c2)C1 (stereo not drawn)	5%	-17%	-4%	4	0	-8%
O=C(O)c1c(C(=O)O)c(-c2ccc(F)cc2)n2c1CCC2	?	-28%	18%[2.33 µM]	-3	0	-8%
SMILES	HP1b binding inh	JMJD2A Tudor	G9a inh	Six1-Eya2 inh	CtBP-E1A blk	BAZ2B block
Cc1ccc(-c2cccc(NC(=O)C3C(C(=O)O)[C@@H]4C=C[C@H]3C4)c2)o1 (stereo partly drawn)	6%	-25%	16µM*	-15	-6	?
CN(C(=O)CN1C(=O)/C(=C/c2ccccc2F)SC1=S)C1CCS(=O)(=O)C1 (stereo not drawn)	52%	-3%	14%	-1	3	45µM*
Cc1ccc(N(CC(=O)N2CCN(c3ccc(Cl)cc3)CC2)S(=O)(=O)c2c(C)noc2C)cc1	11%	?	-50%[59 µM]	/	/	/
COc1cccc(NC(=O)CN(C)C(=O)CSc2ccc3c(c2)OCCO3)c1	32%	-1%	?	-4	-17	8%
COc1ccc(Nc2nc(N)nc(CN3CCc4ccccc4C3)n2)cc1	16%	?	?	-19	-9	50µM*
CCOc1ccc(CN2CCC(Cc3ccccc3)CC2)cc1	?	25µM*	45µM*	3	/	?
Cc1ccc(Cl)cc1N1CCN(CC(O)COCc2ccco2)CC1 (stereo not drawn)	?	7.1µM*	11µM*	-8	-2	50µM*
CCOC(=O)N1CCN(S(=O)(=O)c2ccc(C(=O)Nc3ccc4c(c3)C(=O)NC4=O)cc2)CC1	43%	-9%	-4%[59 µM]	-2	-1	-7%
COc1ccc(NC(=O)CCC(=O)Nc2cc(OC)c(NC(=O)c3cccs3)cc2OC)cc1	39%	-4%	3%[59 µM]	-79*	-79*	2%
Cc1ccc(NC(=O)C2CCCN2S(=O)(=O)c2cccc3nsnc23)cc1Cl (stereo not drawn)	10%	-35%	?	/	/	?
CCOC(=O)c1nc(Nc2ccc(N3CCC(C)CC3)cc2)c2ccccc2n1	?	28µM*	/	?	-1	40µM*
O=C(NCCCN1CCOCC1)c1cc(-c2ccc(Cl)s2)nc2ccccc12	35%	-1%	23%[0.501 µM]	-3	-4	13%
NCc1csc(Nc2cc(Oc3ccccc3)ncn2)n1	/	/	/	?	-77*	/
CCN(CCO)Cc1cn[nH]c1-c1ccc(C)c(C)c1	?	3.5µM*	3.5µM*	-1	7	56µM*
Cc1cc(C(C)(C)C)cc(CN2CCN(S(=O)(=O)c3cccs3)CC2)c1O	/	/	/	3	-8	/
CC(C)c1ccc(NC2CCCN(C(=O)c3n[nH]c4c3CCC4)C2)cc1 (stereo not drawn)	4%	-24%	71µM*	-11	-9	-24%
COc1ccccc1Nc1nnc(SCc2cc(=O)n3cc(C)ccc3n2)s1	32%	-8%	13µM*	-6	-12	-28%
CC(C)(C)Cc1nnc(NS(=O)(=O)c2ccccc2)s1	-1%	-13%	79µM*	6	-4	-19%
O=C(O)c1cccnc1SC1CC(=O)N(c2ccccc2)C1=O (stereo not drawn)	68%	-16%	56µM*	10	1	-27%
O=C(O)c1ccc(NC2=C/C(=N/S(=O)(=O)c3ccccc3)c3ccccc3C2=O)cc1	?	50µM*	13µM*	?	?	20µM*

Screening results deposited in PubChem BioAssay by National Center for Advancing Translational Sciences (NCATS).
